Screens as filed in PubChem BioAssay.
PPC-1+TRAIL kill = compounds killing PPC-1 cancer cells with TRAIL present (potentiator screen, no TRAIL-free arm) | 220,000 tested, 0.41% active | PPC-1 cells + TRAIL, ATPLite viability luminescence | AID 1443 | cell killing (% activity), % at 4 µM or 5 µM;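 active = cell killing above 50% in the first pass at 4 µM, then a duplicate retest at 5 µM averaging 50% or more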;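 also: plate controls were cells with TRAIL plus DMSO for no effect and medium-only wells lacking cells for full effect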
TRAIL sens C8 = sensitizes caspase-8 expressing cells to TRAIL; inhibition (viability loss, TRAIL sensitization), % at 10 µM; NB7+C8 cells + TRAIL, ATPlite viability luminescence; AID 624354; 360,000 tested, 1% active;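 active = compounds causing at least 50% loss of cell viability in the single-dose screen, relative to plate controls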
SENP7 inh = inhibitors of human SENP7 protease; Q9BQF6; recombinant SENP7, Z-RLRGG-aminoluciferin luminescence, 40 min; inhibition, % at 5 µM; 330,000 tested, 1.5% active;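 active = inhibition above about 50% at the single test dose, limit read from the data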;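 also: plate controls were DMSO with enzyme for no effect and no enzyme buffer wells for full effect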
SENP8 block-1 = SENP8 protease inhibition | 330,000 tested, 1.2% active | purified SENP8, Z-RLRGG-aminoluciferin cleavage, luminescence | inhibition, % at 10 µM | Q96LD8; in the data active = inhibition above about 50%
SENP8 block-2 = SENP8 (human) protease inhibition; Q96LD8; recombinant SENP8, Nedd8 substrate fluorescence; inhibition, % at 20 µM; 360,000 tested, 0.64% active; AID 602440; in the data active = inhibition mostly above about 40%, no sharp cut-off; inactive = mostly below about 27%
SENP6 block = blocks the human protease SENP6. inhibition, % at 10 µM. Q9GZR1. 330,000 tested, 1.8% active. AID 2599. Recombinant SENP6 catalytic domain, aminoluciferin luminescence;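 active = inhibition above about 50% at the single tested dose, limit read from the data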;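 also: plate controls were DMSO wells with enzyme for no effect and DMSO wells lacking enzyme for full effect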
Target sequence (Q9GZR1 628-1112 limits assumed): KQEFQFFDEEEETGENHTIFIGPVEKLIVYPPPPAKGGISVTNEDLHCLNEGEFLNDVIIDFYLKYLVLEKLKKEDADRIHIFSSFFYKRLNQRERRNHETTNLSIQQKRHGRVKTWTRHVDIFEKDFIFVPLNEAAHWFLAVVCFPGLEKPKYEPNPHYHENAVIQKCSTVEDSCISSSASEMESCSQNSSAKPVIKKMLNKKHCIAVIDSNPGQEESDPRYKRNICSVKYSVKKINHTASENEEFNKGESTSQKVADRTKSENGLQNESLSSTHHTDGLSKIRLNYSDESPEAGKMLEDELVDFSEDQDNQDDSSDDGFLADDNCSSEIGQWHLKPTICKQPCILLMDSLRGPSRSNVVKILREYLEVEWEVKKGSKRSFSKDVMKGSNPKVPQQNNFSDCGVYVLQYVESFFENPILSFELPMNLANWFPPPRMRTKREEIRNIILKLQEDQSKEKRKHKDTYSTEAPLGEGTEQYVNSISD
Numbers without * were called inactive; · = no result given. This is a sample that favours compounds with a hit; in the whole collection about 3% have one here.

SMILES | PPC-1+TRAIL kill | TRAIL sens C8 | SENP7 inh | SENP8 block-1 | SENP8 block-2 | SENP6 block
COc1cc(C2c3cc4c(c(O)c3CC3COC(=O)C32)OCO4)cc(OC)c1OC (stereo not given) | · | -1 | · | · | 6 | ·
Cc1ccccc1CN1Cc2cnnn2-c2ccccc2C1C#N (stereo not given) | · | 49* | · | · | 6 | ·
CC(CC(C)(C)N1CC1)=NNC(=O)Nc1cccc2ccccc12 | · | 9 | · | · | -458 | ·
CCN(CCCl)c1cc(CN(C)C)cc(NC(=O)c2ccc(C(=O)Nc3cc(CN(C)C)cc(N(CC)CCCl)c3)cc2)c1 | · | 95* | · | · | 22 | ·
CCN(CC)c1ccc(C=C2C(=O)N(C)C(=S)N(C)C2=O)o1 | 10 | 2 | 5 | 4 | 18 | 3
CN1CCN(c2cc(N3CCCCCC3)c(F)cc2[N+](=O)[O-])CC1 | 35 | 0 | -3 | -16 | 22 | -5
Cc1nn(Cc2ccccc2)c(C)c1C(=O)OCC(=O)Nc1cccc(S(N)(=O)=O)c1 | 18 | 3 | -3 | -10 | -4 | -2
CC1OC(OC2CC(O)C3(CO)C4C(O)CC5(C)C(C6=CC(=O)OC6)CCC5(O)C4CCC3(O)C2)C(O)C(O)C1O (stereo not given) | · | 70* | · | · | 16 | ·
C[C@]12CC[C@H](O)C[C@H]1CC[C@@H]1[C@@H]2C[C@@H](O)[C@]2(C)[C@@H](C3=CC(=O)OC3)CC[C@]12O | · | 56* | 2 | -2 | 9 | 1
CC(O)C1C=CC=CC(=O)OC2CC3OC4C5OC5(C)C(O)CC4(COC(=O)C(O)C(C)CCO1)C2(C)C31CO1 (stereo not given) | · | 62* | · | · | 12 | ·
CCN(CC)c1ccc(/C=C/[N+](=O)[O-])cc1 | 4 | 10 | 3 | -2 | 6 | -29
CC(C)N(C(=O)CCl)c1ccccc1 | · | 91* | · | · | 5 | ·
CCn1nc(-c2ccccc2)nc2c(=O)n(C)c(=O)nc1-2 | -2 | -4 | 96* | 92* | 17 | 89*
CC(=O)OC1CC(OC2C(O)CC(OC3C(O)CC(OC4CCC5(C)C(CCC6C5CC(O)C5(C)C(C7=CC(=O)OC7)CCC65O)C4)OC3C)OC2C)OC(C)C1OC1OC(CO)C(O)C(O)C1O (stereo not given) | · | 67* | · | · | 10 | ·
CC(=O)OC(C)(C)/C=C/C(=O)C(C)(O)C1C(O)CC2(C)C3CC=C4C(CC(O)C(=O)C4(C)C)C3(C)C(=O)CC12C (stereo not given) | · | 32 | · | · | 14 | ·
COC(=O)C1=C(c2ccc(F)cc2F)C[C@@H]2CC[C@H]1N2C(=O)NCCCOC(C)C | · | -8 | 2 | 6 | 1 | -10
CC(=O)OC1CC2OC3C=C(C)CCC3(C)C1(C)C21CO1 (stereo not given) | · | 58* | · | · | 21 | ·
CC[C@H](C)[C@@H]1NC(=O)CNC(=O)c2csc(n2)[C@H](C(C)(C)O)OC(=O)C(C)(C)[C@H](CCCC(C)(Cl)Cl)OC(=O)c2csc1n2 | · | 50* | · | · | 25 | ·
CNC(=O)Oc1ccc(-c2cn3cc(C)ccc3n2)cc1 | 88* | 93* | 79* | 67* | -300 | 81*
COc1ccc(C(=O)N/N=C/C23CC[C@@H](O)CC2(O)CC[C@@H]2[C@@H]3CCC3(C)C(C4=CC(=O)OC4)CCC23O)cc1 (stereo not given in full) | 11 | 36 | -3 | -7 | -7 | -13
NC(N)=N/N=C/c1ccc(N(c2ccccc2)c2ccccc2)cc1 | · | 69* | 3 | -11 | -317 | -41
CCOC(=O)[C@]12Cc3cc(C)ccc3[C@H]1N(C1CCCCC1)C(=O)c1ccccc12 | · | 92* | · | · | 4 | ·
O=C(c1ccccc1)C(CN1CCCC1)c1ccccc1 (stereo not given) | 57* | 19 | · | · | 7 | ·
COc1cc(O)c(C(=O)O)c(-c2cc(O)c(O)cc2C)c1 | -14 | -14 | -3 | 6 | 66* | 11
O=C1CC=C2C3CC4N(CCC45c4cc(O)c(O)cc4N1C25)CC3=CCBr (stereo not given) | · | -7 | · | · | 59* | ·
